# Test results: the supplement of paper PMC8728848
# This excerpt belongs to a sample that is enriched for the strongest signals.
# What was measured:
# Test in all cases: glycan array binding signal (z-score within array); higher = stronger binding
# Conditions in all cases: glycan notation: IUPAC condensed, linker removed
# Fuc(a1-2)Gal(b1-4)Glc6S = target: Fuc(a1-2)Gal(b1-4)Glc6S
# Outline: (§1)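 Glycan array data were curated from 3228 arrays in the Consortium for Functional Glycomics database and kept only where the protein sequence was available. Glycan names were converted to IUPAC-condensed notation, and columns mapping to the same glycan were averaged. The binding signal is a within-array Z-score, averaged across arrays of the same protein sequence at different concentrations or buffers and across linkers. Negative Z-scores can be read as non-binding.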
# [1] = target: Fuc(a1-2)[Gal(a1-3)]Gal(b1-4)GlcNAc
# Outline: as §1
# [2] = target: Fuc(a1-2)[Gal(a1-3)]Gal(b1-4)GlcNAc(b1-3)[Fuc(a1-2)[Gal(a1-3)]Gal(b1-4)GlcNAc(b1-6)]GalNAc
# Outline: as §1
# [3] = target: Fuc(a1-2)[Gal(a1-3)]Gal(b1-4)[Fuc(a1-3)]GlcNAc(b1-3)GalNAc
# Outline: as §1
# [4] = target: Fuc(a1-3)[Gal(b1-4)]GlcNAc(b1-4)Gal(b1-4)[Fuc(a1-3)]GlcNAc
# Outline: as §1
# [5] = target: Gal(a1-3)Gal(b1-4)GlcNAc(b1-2)Man(a1-3)[Gal(a1-3)Gal(b1-4)GlcNAc(b1-2)Man(a1-6)]Man(b1-4)GlcNAc(b1-4)GlcNAc
# Outline: as §1
# [6] = target: Gal(a1-3)Gal(b1-4)GlcNAc(b1-6)GalNAc
# Outline: as §1
# [7] = target: Gal(a1-3)Gal(b1-4)[Fuc(a1-3)]GlcNAc(b1-2)Man(a1-3)[Gal(a1-3)Gal(b1-4)[Fuc(a1-3)]GlcNAc(b1-2)Man(a1-6)]Man(b1-4)GlcNAc(b1-4)GlcNAc
# Outline: as §1
# [8] = target: Gal(b1-3)[Neu5Ac(a2-6)]GlcNAc(b1-4)Gal(b1-4)Glc
# Outline: as §1
# [9] = target: Gal(b1-4)GalNAc(a1-3)[Fuc(a1-2)]Gal(b1-4)GlcNAc
# Outline: as §1
# Gal(b1-4)GlcNAc = target: Gal(b1-4)GlcNAc
# Outline: as §1
# Gal(b1-4)GlcNAc(b1-2)Man = target: Gal(b1-4)GlcNAc(b1-2)Man
# Outline: as §1
# [10] = target: Gal(b1-4)GlcNAc(b1-2)Man(a1-6)[Man(a1-3)]Man(b1-4)GlcNAc(b1-4)GlcNAc
# Outline: as §1
# [11] = target: Gal(b1-4)GlcNAc(b1-2)[Gal(b1-4)GlcNAc(b1-4)]Man(a1-3)[Gal(b1-4)GlcNAc(b1-2)[Gal(b1-4)GlcNAc(b1-6)]Man(a1-6)]Man(b1-4)GlcNAc(b1-4)GlcNAc
# Outline: as §1
# [12] = target: Gal(b1-4)GlcNAc(b1-3)Gal(b1-4)Glc
# Outline: as §1
# [13] = target: Gal(b1-4)GlcNAc(b1-3)Gal(b1-4)GlcNAc(b1-2)[Gal(b1-4)GlcNAc(b1-3)Gal(b1-4)GlcNAc(b1-6)]Man(a1-6)[Gal(b1-4)GlcNAc(b1-3)Gal(b1-4)GlcNAc(b1-2)Man(a1-3)]Man(b1-4)GlcNAc(b1-4)GlcNAc
# Outline: as §1
# [14] = target: Gal(b1-4)GlcNAc(b1-3)Gal(b1-4)GlcNAc(b1-3)Gal(b1-4)GlcNAc
# Outline: as §1
# [15] = target: Gal(b1-4)GlcNAc(b1-3)Gal(b1-4)GlcNAc(b1-3)Gal(b1-4)GlcNAc(b1-2)[Gal(b1-4)GlcNAc(b1-3)Gal(b1-4)GlcNAc(b1-3)Gal(b1-4)GlcNAc(b1-6)]Man(a1-6)[Gal(b1-4)GlcNAc(b1-3)Gal(b1-4)GlcNAc(b1-3)Gal(b1-4)GlcNAc(b1-2)Man(a1-3)]Man(b1-4)GlcNAc(b1-4)[Fuc(a1-6)]GlcNAc
# Outline: as §1
# [16] = target: Gal(b1-4)GlcNAc(b1-3)Gal(b1-4)GlcNAc(b1-3)Gal(b1-4)GlcNAc(b1-3)Gal(b1-4)GlcNAc(b1-3)Gal(b1-4)GlcNAc(b1-2)[Gal(b1-4)GlcNAc(b1-3)Gal(b1-4)GlcNAc(b1-3)Gal(b1-4)GlcNAc(b1-3)Gal(b1-4)GlcNAc(b1-3)Gal(b1-4)GlcNAc(b1-6)]Man(a1-6)[Gal(b1-4)GlcNAc(b1-3)Gal(b1-4)GlcNAc(b1-3)Gal(b1-4)GlcNAc(b1-3)Gal(b1-4)GlcNAc(b1-3)Gal(b1-4)GlcNAc(b1-2)Man(a1-3)]Man(b1-4)GlcNAc(b1-4)[Fuc(a1-6)]GlcNAc
# Outline: as §1
# [17] = target: Gal(b1-4)GlcNAc(b1-3)[Gal(b1-4)GlcNAc(b1-6)]Gal(b1-4)GlcNAc
# Outline: as §1
# Gal3S(b1-4)GlcNAc6S = target: Gal3S(b1-4)GlcNAc6S
# Outline: as §1
# Gal3S4S(b1-4)GlcNAc = target: Gal3S4S(b1-4)GlcNAc
# Outline: as §1
# Gal3S6S(b1-4)GlcNAc = target: Gal3S6S(b1-4)GlcNAc
# Outline: as §1
# [18] = target: GalNAc(b1-3)Gal(a1-6)Gal(b1-4)Glc
# Outline: as §1
# GalNAc(b1-3)GalNAc = target: GalNAc(b1-3)GalNAc
# Outline: as §1
# [19] = target: GlcNAc(b1-3)Gal(b1-4)GlcNAc(b1-3)[GlcNAc(b1-3)Gal(b1-4)GlcNAc(b1-3)]GalNAc
# Outline: as §1
# [20] = target: Man(a1-2)Man(a1-3)[Man(a1-2)Man(a1-6)]Man(a1-6)[Man(a1-3)[Man(a1-6)]Man(a1-6)]Man(b1-4)GlcNAc(b1-4)GlcNAc
# Outline: as §1
# [21] = target: Man(a1-2)Man(a1-3)[Man(a1-6)]Man(a1-6)[Man(a1-2)Man(a1-3)]Man(b1-4)GlcNAc(b1-4)GlcNAc
# Outline: as §1
# [22] = target: Man(a1-2)Man(a1-6)[Man(a1-3)]Man(a1-6)[Man(a1-2)Man(a1-2)Man(a1-3)]Man(b1-4)GlcNAc(b1-4)GlcNAc
# Outline: as §1
# Man(a1-3)[Man(a1-6)]Man = target: Man(a1-3)[Man(a1-6)]Man
# Outline: as §1
# [23] = target: Man(a1-3)[Man(a1-6)]Man(a1-6)[Man(a1-2)Man(a1-3)]Man(b1-4)GlcNAc(b1-4)GlcNAc
# Outline: as §1
# [24] = target: Man(a1-3)[Man(a1-6)]Man(a1-6)[Man(a1-3)]Man
# Outline: as §1
# [25] = target: Man(a1-3)[Man(a1-6)]Man(a1-6)[Man(a1-3)]Man(b1-4)GlcNAc(b1-4)GlcNAc
# Outline: as §1
# [26] = target: Man(a1-3)[Man(a1-6)]Man(b1-4)GlcNAc(b1-4)GlcNAc
# Outline: as §1
# [27] = target: Man(a1-3)[Man(a1-6)]Man(b1-4)GlcNAc(b1-4)[Fuc(a1-6)]GlcNAc
# Outline: as §1
# [28] = target: Neu5Ac(a2-3)Gal(b1-3)GalNAc(b1-4)[Neu5Ac(a2-8)Neu5Ac(a2-3)]Gal(b1-4)Glc
# Outline: as §1
# [29] = target: Neu5Ac(a2-3)Gal(b1-4)GlcNAc(b1-3)Gal(b1-4)GlcNAc(b1-2)Man(a1-3)[Neu5Ac(a2-3)Gal(b1-4)GlcNAc(b1-3)Gal(b1-4)GlcNAc(b1-2)Man(a1-6)]Man(b1-4)GlcNAc(b1-4)GlcNAc
# Outline: as §1
# [30] = target: Neu5Ac(a2-3)Gal(b1-4)GlcNAc(b1-3)Gal(b1-4)GlcNAc(b1-3)GalNAc
# Outline: as §1
# [31] = target: Neu5Ac(a2-3)[GalNAc(b1-4)]Gal(b1-4)GlcNAc(b1-3)GalNAc
# Outline: as §1
# [32] = target: Neu5Ac(a2-6)Gal(b1-4)GlcNAc(b1-2)Man(a1-3)Man(b1-4)GlcNAc(b1-4)GlcNAc
# Outline: as §1
# [33] = target: Neu5Ac(a2-6)Gal(b1-4)GlcNAc(b1-2)Man(a1-3)[GlcNAc(b1-4)][Neu5Ac(a2-6)Gal(b1-4)GlcNAc(b1-2)Man(a1-6)]Man(b1-4)GlcNAc(b1-4)GlcNAc
# Outline: as §1
# [34] = target: Neu5Ac(a2-6)Gal(b1-4)GlcNAc(b1-3)Gal(b1-4)GlcNAc(b1-3)Gal(b1-4)GlcNAc(b1-2)Man(a1-3)[Neu5Ac(a2-6)Gal(b1-4)GlcNAc(b1-3)Gal(b1-4)GlcNAc(b1-3)Gal(b1-4)GlcNAc(b1-2)Man(a1-6)]GalNAc
# Outline: as §1
# [35] = target: Neu5Ac(a2-6)GalNAc(b1-4)GlcNAc6S
# Outline: as §1
# [36] = target: Neu5Ac(a2-8)Neu5Ac(a2-3)Gal(b1-3)GalNAc(b1-4)[Neu5Ac(a2-3)]Gal(b1-4)Glc
# Outline: as §1
# [37] = target: Neu5Ac(a2-8)Neu5Ac(a2-3)Gal(b1-4)GlcNAc
# Outline: as §1
# [38] = target: Neu5Ac(a2-8)Neu5Ac(a2-8)Neu5Ac
# Outline: as §1
# Neu5Ac(b1-6)GalNAc = target: Neu5Ac(b1-6)GalNAc
# Outline: as §1
# [39] = target: Neu5Gc(a2-3)Gal(b1-3)[Fuc(a1-4)]GlcNAc
# Outline: as §1
# [40] = target: Neu5Gc(a2-6)Gal(b1-4)GlcNAc
# Outline: as §1
binder,measurement,setting,value
"GNA (Galanthus nivalis), P30617 (protein) MAKASLLILAAIFLGVITPSCLSDNILYSGETLSTGEFLNYGSFVFIMQEDCNLVLYDVDKPIWATNTGGLSRSCFLSMQTDGNLVVYNPSNKPIWASNTGGQNGNYVCILQKDRNVVIYGTDRWATGTHTGLVGIPASPPSEKYPTAGKIKLVTAK",glycan array binding signal (z-score),Fuc(a1-2)Gal(b1-4)Glc6S,-0.048
same,glycan array binding signal (z-score),[1],-0.241
same,glycan array binding signal (z-score),[2],-0.171
same,glycan array binding signal (z-score),[3],-0.127
same,glycan array binding signal (z-score),[4],-0.127
same,glycan array binding signal (z-score),[5],2.17
same,glycan array binding signal (z-score),[6],-0.182
same,glycan array binding signal (z-score),[7],-0.106
same,glycan array binding signal (z-score),[8],-0.195
same,glycan array binding signal (z-score),[9],-0.192
same,glycan array binding signal (z-score),Gal(b1-4)GlcNAc,-0.172
same,glycan array binding signal (z-score),Gal(b1-4)GlcNAc(b1-2)Man,-0.167
same,glycan array binding signal (z-score),[10],3.11
same,glycan array binding signal (z-score),[11],0.166
same,glycan array binding signal (z-score),[12],-0.076
same,glycan array binding signal (z-score),[13],-0.093
same,glycan array binding signal (z-score),[14],-0.163
same,glycan array binding signal (z-score),[15],-0.116
same,glycan array binding signal (z-score),[16],-0.018
same,glycan array binding signal (z-score),[17],-0.21
same,glycan array binding signal (z-score),Gal3S(b1-4)GlcNAc6S,0.332
same,glycan array binding signal (z-score),Gal3S4S(b1-4)GlcNAc,-0.065
same,glycan array binding signal (z-score),Gal3S6S(b1-4)GlcNAc,-0.101
same,glycan array binding signal (z-score),[18],-0.142
same,glycan array binding signal (z-score),GalNAc(b1-3)GalNAc,-0.175
same,glycan array binding signal (z-score),[19],-0.172
same,glycan array binding signal (z-score),[20],6.07
same,glycan array binding signal (z-score),[21],2.23
same,glycan array binding signal (z-score),[22],3.2
same,glycan array binding signal (z-score),Man(a1-3)[Man(a1-6)]Man,4.73
same,glycan array binding signal (z-score),[23],5.86
same,glycan array binding signal (z-score),[24],3.04
same,glycan array binding signal (z-score),[25],5.35
same,glycan array binding signal (z-score),[26],9.48
same,glycan array binding signal (z-score),[27],6.97
same,glycan array binding signal (z-score),[28],-0.155
same,glycan array binding signal (z-score),[29],0.02
same,glycan array binding signal (z-score),[30],-0.172
same,glycan array binding signal (z-score),[31],-0.073
same,glycan array binding signal (z-score),[32],-0.17
same,glycan array binding signal (z-score),[33],-0.182
same,glycan array binding signal (z-score),[34],-0.029
same,glycan array binding signal (z-score),[35],-0.173
same,glycan array binding signal (z-score),[36],-0.169
same,glycan array binding signal (z-score),[37],-0.178
same,glycan array binding signal (z-score),[38],-0.155
same,glycan array binding signal (z-score),Neu5Ac(b1-6)GalNAc,-0.21
same,glycan array binding signal (z-score),[39],-0.154
same,glycan array binding signal (z-score),[40],-0.116
